The text below walks through data of PubChem BioAssay (NCATS).

Inconclusive results are not listed. Values without a mark were called inactive. Calls of active or inactive are those of the source. Calls come from the whole dose curve; as a rule, active = well fitted activation curve with a large enough effect; inconclusive = small, poorly fitted or top-dose-only effect; inactive = flat fitted curve, though single readings scatter. Where a SMILES comes first, the peptide text is derived from it. [ ]: non-standard residue; d: D form. 2Abz = Nc1ccccc1C(=O)O
Potency is the fitted concentration of half-maximal effect.

The experiment can be described thus: Primary redox qHTS assay for identification of artifact compounds. (AID 1845223). The settings on record: Amplex Red/HRP redox cycling with DTT, fluorescence; series mostly up to 53.8 µM; redox activity (% of DA3003): at the top concentration. An excerpt:
PI: Alexander Tropsha Ph.D.
UNC Eshelman School of Pharmacy
University of North Carolina, Chapel Hill, North Carolina
Hits from high-throughput screening (HTS) of chemical libraries are often false positives due to their interference with the assay detection technology. In response to this problem, we generated the largest publicly available library of chemical liabilities and developed a free webtool to predict HTS artifacts, both of which are described herein. More specifically, we generated, curated, and integrated HTS datasets for thiol reactivity, redox activity, and luciferase (firefly and nano) activity. Using these curated datasets, we developed and validated several Quantitative Structure-Interference Relationship (QSIR) models to predict nuisance behavior. […] These models were employed for virtual profiling of the National Center for Advancing Translational Science's (NCATS) in-house library, and 256 compounds for each assay were selected for the experimental validation of nuisance behavior. The BA for these external predictions ranged from 58 to 78% for compounds within the applicability domains of the models. […] The models developed in this study, along with aggregation models previously developed by our group (SCAM Detective) were implemented in "Liability Predictor," an online tool which may be used as part of chemical library design or for triaging HTS hits. Both the models and the curated datasets are publicly available at https://liability.mml.unc.edu/.
SEQUENCE No. (e.g., 1, 2, 3, etc.); […] (e.g., Cells, Incubation, Reagent, etc.); VALUE; DESCRIPTION.
1; Reagent; 3 uL; Amplex Red and HRP mixture.
2; Compounds and control; 16 nL; Kalypsis pin tool (Wako USA) equipped with a 1536-well pin head. […]
6; Detection; Fluorescence, ViewLux microplate reader, 525 nm excitation, 598 nm emission.
NOTES (numbers refer to Sequence numbers above)
1. 3 uL of a mixture containing Amplex Red (25 uM final concentration) and horseradish peroxidase (HRP; 250 mU/mL final concentration) in assay buffer (HBSS) was dispensed into all wells of a 1536-well assay plate (solid-bottom black plate; Greiner Bio One, Monroe, NC).
2. A Wako Pin-tool (Wako Automation, Richmond, VA) was used to transfer 16 nL of compounds (consisting of 7-plates in qHTS format, final concentration range 18.3 nM to 114 uM) or control DA3003 (final concentration range 1.22 nM to 40 uM).
3. 15 min. incubation at room temperature protected from light.
4. 1 uL of DTT (prepared fresh; final concentration 250 uM) was dispensed for a final assay volume of 4 uL.
5. Plates were centrifuged (121xg, 15 seconds) and incubated for 30 minutes at room temperature protected from light.
6. Samples were read for fluorescence (Ex/Em = 525(20)/598(25) nm) on a ViewLux CCD imager (PerkinElmer). Data were normalized to DMSO (0% activity) and DA3003 (10 uM final concentration; 100% activity) and the resulting percent inhibition data were fitted to a 4-parameter Hill equation using NCATS in-house software.
Regarding `C=CC(C)(C)O[C@@H]1O[C@H](CO[C@@H]2OC[C@](O)(CO)[C@H]2O)[C@@H](O)[C@H](O)[C@H]1O`, the “redox activity (% of DA3003)” value is -15.8%.
In the case of `Cc1nn(C)c2c1C(c1ccc(C(F)(F)F)cc1)C(C#N)=C(N)O2` (stereo not given), the Potency was 4.23 µM (active).
`CC(C)(O)C1=CCC23COC(C2)C(O)(C(=O)O)CCC13` (stereo not given): the “redox activity (% of DA3003)” value was -12.6%.
Turning to `O=C1CC(c2ccc([N+](=O)[O-])cc2)=NN1c1ccccc1`, the “redox activity (% of DA3003)” value was -1.68%.
Still for that read-out and setting: the value for `O=c1ccn([C@@H]2O[C@H](CO)[C@@H](O)[C@H]2O)c(=O)[nH]1` was -1.89%; that for `COc1ccc([C@@H]2N[C@H](C(=O)O)Cc3c2[nH]c2ccccc32)cc1CN1CCN(c2ccccc2F)CC1` was 12%; that for `CC1=CCC2C(C)(CO)CCCC2(CO)C1CO` (stereo not given) was 6.27%.
For the compound `COCC(=O)N1CCc2cc(-c3csc(NC(=O)c4cc(OC)cc(OC)c4)n3)ccc21`, the “redox activity (% of DA3003)” value was -1.1%.
In the case of `CN1C(=O)c2ccccc2-n2c(nc3ccccc3c2=O)[C@@]12O[C@H]2c1ccccc1`, the “redox activity (% of DA3003)” value is 0%.
The same measure, in the same setting: for `CC1(C)O[C@]23C[C@H]1C[C@H](OC(=O)c1ccoc1)[C@]2(C)[C@@H](OC(=O)c1ccoc1)CCC3(C)O` (stereo not given in full) the value was 5.87% [at 25.6 µM].
Still for that read-out and setting: the value for `O=C(Nc1cccnn1)N1CCC(=Cc2cccc(Oc3ccc(C(F)(F)F)cn3)c2)CC1` was -6.19%; that for `CCc1cc2c(=O)c(-c3nc4ccccc4s3)coc2c(CN2CCCCC2)c1O` was -1.02% [at 25.6 µM].
Still for that read-out and setting: the value for `CC(/C=C/C1(O)C(C)(C)CC(O)CC1(C)O)OC1OC(CO)C(O)C(O)C1O` (stereo not given) was -14.9% [at 25.6 µM]; that for `C=C(C(=O)O)C1CCC(C)C2CCC(=O)OC2(C)C1` (stereo not given) was 0.246%.
Turning to `CC1(C)OC(=O)C(OCC2CC2)=C1c1ccc(S(C)(=O)=O)cc1`, the “redox activity (% of DA3003)” value was -0.681%.
Turning to `CCCC(N[C@@H](C)C(=O)N1[C@H](C(=O)O)C[C@@H]2CCCC[C@@H]21)C(=O)OCC` (stereo not given in full), the “redox activity (% of DA3003)” value is -3.2%.
For the compound `COc1cc(/C=C/C(=O)OC[C@H]2O[C@H](O[C@]3(CO)O[C@H](CO)[C@@H](O)[C@@H]3O)[C@H](O)[C@@H](O)[C@@H]2O)cc(OC)c1O`, the “redox activity (% of DA3003)” value is -1.35% [at 25.6 µM].
Take `COc1ccc(/C=C/C(=O)O[C@H]2[C@@H]3C=CO[C@@H](O[C@@H]4O[C@H](CO)[C@@H](O)[C@H](O)[C@H]4O)[C@@H]3[C@@]3(CO)O[C@@H]23)cc1O`: the “redox activity (% of DA3003)” value is 9.02% [at 25.6 µM].
As to `CC1(C)C(O)CCC2(C)C1C(O)C=C1COC(=O)C12O` (stereo not given), the “redox activity (% of DA3003)” value is -1.58%.
The same measure, in the same setting: for `COC(=O)C1=CO[C@@H](O[C@@H]2O[C@H](COC(=O)/C=C/c3cc(OC)c(O)c(OC)c3)[C@@H](O)[C@H](O)[C@H]2O)[C@@H]2C(CO)=CC[C@H]12` the value was -11.5% [at 25.6 µM].
For `C=C1CC2[C@]3(C)C(=C(O)C(=O)[C@@]2(C)[C@]2(C(=O)OC)C(=O)C(C)OC(=O)[C@@]12C)C(C)(C)C(=O)CC3O` (stereo not given in full), the “redox activity (% of DA3003)” value was -1.52% [at 25.6 µM].
For the compound `COc1cc(C(O)C(CO)Oc2ccc(CCCO[C@@H]3O[C@@H](C)[C@H](O)[C@@H](O)[C@H]3O)cc2OC)ccc1O` (stereo not given in full), the “redox activity (% of DA3003)” value is -1.13% [at 25.6 µM].
As to `COc1cc([C@H]2OC[C@]3(OC(C)=O)[C@@H](c4ccc(O[C@@H]5O[C@H](CO)[C@@H](O)[C@H](O)[C@H]5O)c(OC)c4)OC[C@H]23)ccc1O`, the “redox activity (% of DA3003)” value is -0.0796% [at 25.6 µM].
Regarding `CC(=C/C(=O)O)/C=C/[C@]1(O)[C@@]2(C)CO[C@]1(C)C[C@H](O[C@@H]1O[C@H](CO)[C@@H](O)[C@H](O)[C@H]1O)C2`, the “redox activity (% of DA3003)” value is -9.07% [at 25.6 µM].
Consider `CN1C(=O)N[C@@H](Cc2c[nH]c3c(Cl)cccc23)C1=O`, for which the “redox activity (% of DA3003)” value was -1.17%.
As to `O=C(O[C@H]1[C@@H]2C=CO[C@@H](O[C@@H]3O[C@H](CO)[C@@H](O)[C@H](O)[C@H]3O)[C@@H]2[C@@]2(CO)O[C@@H]12)c1ccc(O)cc1`, the “redox activity (% of DA3003)” value is -16.8% [at 25.6 µM].
For the compound `CNC(=O)COC(=O)NCCC1CCN(c2cccc(C)n2)CC1`, the “redox activity (% of DA3003)” value was 0.79%.
As to `CCOC(=O)c1ccc(N(C)c2csc(-c3ccccc3)n2)cc1`, the “redox activity (% of DA3003)” value was -6.65%.
In the case of `Oc1ccc([C@H]2COc3cc(O)ccc3C2)cc1`, the “redox activity (% of DA3003)” value is -4.2%.
Consider `O=S(=O)(NC1CCNCC1)c1cc(S(=O)(=O)c2ccccc2)ccc1C(F)(F)F`, for which the “redox activity (% of DA3003)” value is -5.83%.
The same measure, in the same setting: for `COc1cc(/C=C/C(=O)O[C@H]2[C@H](OC(=O)/C=C/c3cc(OC)c(O)c(OC)c3)O[C@H](CO[C@@H]3O[C@H](CO)[C@@H](O)[C@H](O)[C@H]3O)[C@@H](O)[C@@H]2O)ccc1O` the value was -10.7% [at 25.6 µM].
The same measure, in the same setting: the value for `Cc1cn2c(N)c(Cl)cc(C(=O)NCC3CCN(CC(C)C)CC3)c2n1` was -1.56%.
As for `CC1(C)CCC[C@@]2(C)[C@H]1[C@H](O)C=C1COC(=O)[C@@]12O`, the “redox activity (% of DA3003)” value is 13.9%.
Same read-out and setting: the value for `COC(=O)C1(Cc2ccc(O)cc2)OC(=O)C(OC)=C1c1ccc(O)cc1` (stereo not given) was -12.8%.
On the same count and under the same terms, the value for `O=c1c2cccnc2n(-c2cccc([N+](=O)[O-])c2)c(=O)n1Cc1ccncc1` was -6.25%; that for `CC1(CCC(=O)O)C(=O)C=CC23CC4CC(OC4(C)C2O)C13` (stereo not given) was -6.39%; that for `CC(C)c1ccc(CC(=O)N2CCC[C@@H](c3cccc(OC(C)(C)C(=O)O)c3)C2)cc1` was 22%.
As to `CCC(C)C1NC(=O)C2CCCN2C(=O)C(C(C)C)NC(=O)c2ccccc2NC(=O)C(Cc2ccc(O)cc2)NC(=O)C(C)NC(=O)C(C(C)O)NC1=O` (stereo not given) (cyclo([2Abz]VPITAY); configuration not given here), the “redox activity (% of DA3003)” value is 2.65% [at 25.6 µM].
Turning to `C=C[C@H]1[C@H](O[C@@H]2O[C@H](CO)[C@@H](O)[C@H](O)[C@H]2O)OC=C2C(=O)OCC[C@]21O`, the “redox activity (% of DA3003)” value is -7.67%.
For `C=C[C@H]1[C@H](O[C@@H]2O[C@H](CO)[C@@H](O)[C@H](O)[C@H]2O)OC=C(C(=O)OC)[C@H]1C[C@@H]1N[C@H](C(=O)O)Cc2c1[nH]c1ccccc21`, the “redox activity (% of DA3003)” value was 7.24% [at 25.6 µM].
